{
  "source": "paper PMC5540273",
  "about": "(PLoS ONE, 2017);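 also: KINOMEscan kinase panel screen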",
  "data": [
    {"system": "T1, p38-alpha", "T1 construct": "gene MAPK14", "settings": "concentration: 1 μM,replicates: in singlicate; n = 1", "units": {"%Inh": "%"}, "values": [
      {"smiles": "N#Cc1cccc(C(=O)NC2CCN(c3ccnc(Nc4ccc(F)cc4)n3)C2)c1", "note": "(centres unmarked) [GSK1379708]", "%Inh": 35},
      {"smiles": "CN1CCN(CCNc2nc3cc(Oc4ccc(NC(=O)Nc5cc(C(F)(F)F)ccc5F)cc4)ccc3[nH]2)CC1.Cl.Cl", "note": "[GW768504]", "%Inh": 0},
      {"smiles": "COc1cccc(OC)c1C(=O)Nc1cccc(-c2nn3ccccc3c2-c2ccnc(Nc3cccc(F)c3)n2)c1", "note": "[GSK361065]", "%Inh": 21},
      {"smiles": "Cl.c1ccc(Oc2ccc(Nc3ccnc4cc(-c5ccc(CN6CCNCC6)o5)ccc34)cc2)nc1", "note": "[GW567142]", "%Inh": 12},
      {"smiles": "CNC(=O)c1ccccc1Nc1nc(Nc2cccc(CS(C)(=O)=O)c2)ncc1C.O=CO", "note": "[GSK1520489]", "%Inh": 0},
      {"smiles": "Cn1ccc2ncnc(Oc3ccc(NC(=O)Nc4cncc(C(F)(F)F)c4)c(Cl)c3)c21", "%Inh": 47},
      {"smiles": "Cc1cccc(-c2nc(Nc3ccncc3)c3sccc3n2)n1", "note": "[GW869641]", "%Inh": 31}
    ]},
    {"system": "T2, p38-beta", "T2 construct": "gene MAPK11", "settings": "concentration: 1 μM,replicates: in singlicate; n = 1", "units": {"%Inh": "%"}, "values": [
      {"smiles": "CSc1nccc(-c2c(-c3ccc(F)cc3)ncn2CCCN2CCOCC2)n1.Cl", "note": "[SB-217146]", "%Inh": 0},
      {"smiles": "C[C@@H]1CNc2c(sc3ccc4nc(-c5ccncc5)ccc4c23)C(=O)N1", "%Inh": 8},
      {"smiles": "CCOC(=O)N1CCC(n2cnc(-c3ccc(F)cc3)c2-c2ccnc(N)n2)CC1", "note": "[SB-219952]", "%Inh": 34},
      {"smiles": "CN1CCN(CCCNc2nccc(-c3c(-c4ccc(F)cc4)nn4cc(C(N)=O)ccc34)n2)CC1", "note": "[GW622475]", "%Inh": 79},
      {"smiles": "COc1cc(Nc2nccc(N3CCC(NC(=O)c4cccc(C#N)c4)C3)n2)cc(OC)c1OC", "note": "(centres unmarked) [GSK1379751]", "%Inh": 0},
      {"smiles": "O=C1NCCc2[nH]c(-c3ccncc3)cc21", "%Inh": 27},
      {"smiles": "O=C(Nc1cccc(C(F)(F)F)c1)c1cccc(Oc2ccc3nccn3n2)c1", "%Inh": 0},
      {"smiles": "CCN1CCN(CCCC(=O)Nc2n[nH]c3nc(-c4ccc(O)cc4)c(Br)cc23)CC1", "note": "[SB-731579]", "%Inh": 0},
      {"smiles": "Cc1n[nH]c2cc(Nc3ccnc(Nc4cccc(CN5CCOCC5)c4)n3)ccc12", "note": "[GW682569]", "%Inh": 0},
      {"smiles": "Cl.Cl.NC[C@H](CC1CCCCC1)NC(=O)c1ccc(-c2ccnc3[nH]ccc23)s1", "note": "[GSK1581428]", "%Inh": 0},
      {"smiles": "Cc1ccc(Nc2ccnc(Nc3ccc4c(c3)CS(=O)(=O)C4)n2)cc1O.Cl", "note": "[GW579362]", "%Inh": 85},
      {"smiles": "CCNCC(Cc1ccccc1)NC(=O)c1cc(Br)c(-c2ccnc3[nH]ccc23)s1.Cl.Cl", "note": "(centres unmarked) [GSK1383280]", "%Inh": 0},
      {"smiles": "Cn1ccc2ncnc(Oc3ccc(NC(=O)Nc4cccc(C(F)(F)F)c4)c(F)c3)c21", "%Inh": 20},
      {"smiles": "CCCC(=O)Nc1n[nH]c2ncccc12", "note": "[SB-601436]", "%Inh": 0},
      {"smiles": "Cn1ccc2ncnc(Oc3ccc(NC(=O)Nc4ccnc(C(F)(F)F)c4)c(Cl)c3)c21", "%Inh": 0},
      {"smiles": "CCn1c(-c2nonc2N)nc2cncc(Br)c21", "note": "[SB-738004]", "%Inh": 0},
      {"smiles": "Cc1nnc(-c2ccc3occ(-c4ccc(S(C)=O)cc4)c3n2)o1", "note": "(centres unmarked)", "%Inh": 0},
      {"smiles": "C[C@@H]1CCN(C(=O)N2CCCC2)C[C@@H]1N(C)c1ncnc2[nH]ccc12", "%Inh": 2},
      {"smiles": "CC(=O)Nc1ccc(-c2cc3ncnc(SCC(=O)O)c3s2)cc1", "%Inh": 1},
      {"smiles": "CC(C)c1nc(-c2cccc(NS(=O)(=O)c3ccccc3)c2)c(-c2ccnc(Nc3ccc4c(c3)CN(C)CC4)n2)s1", "note": "[GSK1649598]", "%Inh": 35},
      {"smiles": "CC(C)S(=O)(=O)N1CCN(Cc2ccc3c(c2)nc(NC(=O)c2ccsc2)n3C[C@H](O)c2ccccc2)CC1", "note": "[GW635815]", "%Inh": 4},
      {"smiles": "Cn1ccc2ncnc(Oc3ccc(NC(=O)Nc4cc(C(C)(C)C)on4)c(Cl)c3)c21", "%Inh": 78},
      {"smiles": "CS(=O)(=O)c1cccc(CNc2nc(Nc3ccc4c(c3)[C@@H]3C[C@@H]4CNC3=O)ncc2C(F)(F)F)c1", "%Inh": 0},
      {"smiles": "CC(=O)c1c(-c2ccncc2)[nH]c(-c2ccncc2)c1C", "note": "[GW493036]", "%Inh": 0},
      {"smiles": "Cc1cccc2c(-c3ccncc3)c(-c3ccc(F)cc3)nn12.Cl", "note": "[GW461487]", "%Inh": 22},
      {"smiles": "CN(c1ccc2c(c1)nc(NCc1ccc(F)cc1)n2C)c1ccnc(Nc2ccc(CS(C)(=O)=O)cc2)n1.Cl", "note": "[GW813244]", "%Inh": 6},
      {"smiles": "COC(=O)c1cccc(NC(=O)NC2CCN(c3ccnc(NCc4ccc(F)cc4)n3)CC2)c1", "note": "[GSK1379860]", "%Inh": 0},
      {"smiles": "COc1cc2c(Nc3ccc(NC(=O)c4ccccc4)cc3)ncnc2cc1OCCCN1CCOCC1", "note": "[GSK301329]", "%Inh": 0},
      {"smiles": "Nc1nccc(-c2ccc3c(N)n[nH]c3c2)n1", "note": "[GSK1034945]", "%Inh": 0},
      {"smiles": "COc1ccc(Nc2nccc(N3CCC(NC(=O)c4cccc(C#N)c4)C3)n2)cc1", "note": "(centres unmarked) [GSK1379730]", "%Inh": 0},
      {"smiles": "N#Cc1cccc(C(=O)NC2CCN(c3ccnc(Nc4ccc(F)cc4)n3)C2)c1", "note": "(centres unmarked) [GSK1379708]", "%Inh": 0},
      {"smiles": "CN1CCN(CCNc2nc3cc(Oc4ccc(NC(=O)Nc5cc(C(F)(F)F)ccc5F)cc4)ccc3[nH]2)CC1.Cl.Cl", "note": "[GW768504]", "%Inh": 7},
      {"smiles": "COc1cccc(OC)c1C(=O)Nc1cccc(-c2nn3ccccc3c2-c2ccnc(Nc3cccc(F)c3)n2)c1", "note": "[GSK361065]", "%Inh": 90},
      {"smiles": "Cl.c1ccc(Oc2ccc(Nc3ccnc4cc(-c5ccc(CN6CCNCC6)o5)ccc34)cc2)nc1", "note": "[GW567142]", "%Inh": 0},
      {"smiles": "CNC(=O)c1ccccc1Nc1nc(Nc2cccc(CS(C)(=O)=O)c2)ncc1C.O=CO", "note": "[GSK1520489]", "%Inh": 0},
      {"smiles": "Cn1ccc2ncnc(Oc3ccc(NC(=O)Nc4cncc(C(F)(F)F)c4)c(Cl)c3)c21", "%Inh": 30},
      {"smiles": "Cc1cccc(-c2nc(Nc3ccncc3)c3sccc3n2)n1", "note": "[GW869641]", "%Inh": 17}
    ]}
  ]
}
